# Some of the results follow. The source made the active and inactive calls.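 The calls were made as follows, unless noted: active = inhibition above the average of all tested compounds plus 3 SD (cut at about 40% in these data); inactive = the rest.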
# Columns and labels:
# [1] = molecular target: Bcl-2-like protein 1 (Homo sapiens) (UniProt Q07817); experiment: Bcl-xL inhibitors blocking Bim BH3 binding, confirmation, counter-screen for MCL1 inhibitor project, biochemical, fluorescence polarization (AID 2166;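 active = inhibition above a cutoff equal to the mean inhibition of all tested compounds plus 3 SD, cut at about 30% in these data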); settings: GST-Bcl-xL / FITC-Bim BH3 peptide FP binding; at 10.9 µM; active compounds read high
# Chain of Bcl-2-like protein 1 (Homo sapiens) (Q07817 whole entry, looked up): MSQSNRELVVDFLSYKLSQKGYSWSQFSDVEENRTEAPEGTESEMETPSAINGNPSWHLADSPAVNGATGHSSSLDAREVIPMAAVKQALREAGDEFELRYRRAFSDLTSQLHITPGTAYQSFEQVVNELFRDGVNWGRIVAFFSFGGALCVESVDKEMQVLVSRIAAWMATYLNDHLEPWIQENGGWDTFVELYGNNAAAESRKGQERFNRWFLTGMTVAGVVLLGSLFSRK
# [2] = molecular target: Induced myeloid leukemia cell differentiation protein Mcl-1 (Homo sapiens) (UniProt Q07820); experiment: inhibitors of MCL1 binding to BIM-BH3, confirmation, biochemical, fluorescence polarization, triplicate (AID 2168); settings: GST-MCL1 / FITC-Bim-BH3 fluorescence polarization; at 10.9 µM; active compounds read high;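 also: 0% = DMSO wells and 100% = unlabeled Bim-BH3 control peptide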
# Chain of Induced myeloid leukemia cell differentiation protein Mcl-1 (Homo sapiens) (Q07820 whole entry, looked up): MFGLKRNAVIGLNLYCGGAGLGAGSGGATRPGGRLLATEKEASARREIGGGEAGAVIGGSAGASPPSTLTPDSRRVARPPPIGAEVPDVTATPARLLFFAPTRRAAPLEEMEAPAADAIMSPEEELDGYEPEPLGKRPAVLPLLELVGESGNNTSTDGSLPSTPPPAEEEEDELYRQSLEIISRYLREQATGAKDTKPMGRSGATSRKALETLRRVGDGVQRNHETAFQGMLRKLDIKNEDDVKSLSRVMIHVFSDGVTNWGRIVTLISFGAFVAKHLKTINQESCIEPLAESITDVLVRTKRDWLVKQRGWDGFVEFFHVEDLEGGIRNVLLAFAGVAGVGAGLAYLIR
# [3] = molecular target: Insulin-degrading enzyme (Homo sapiens) (UniProt P14735); experiment: human IDE inhibitors in live cells, confirmation, fluorescence polarization, HEK cells, FAbetaB substrate (AID 435028;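 active = mean inhibition across triplicate wells above the cutoff set by the earlier primary insulin-degrading enzyme screen, cut at about 16% in these data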;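 also: 0% = DMSO wells and 100% = 60 µM reference IDE inhibitor Ii1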); settings: FAbetaB cleavage, at 5.59 µM, active compounds read high
# [4] = cytotoxicity in HEK cells, cytotoxicity control for IDE inhibitor project, cell-based, luminescence (AID 449730; in the data active = inhibition above about 22%;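 also: 0% = vehicle wells and 100% = reference cytotoxic drug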); settings: HEK293 cytotoxicity, ATP luminescence; at 5.59 µM; active compounds read high
# [5] = molecular target: Lytic switch protein BZLF1 (Epstein-Barr virus (strain B95-8)) (UniProt P03206); experiment: EBV Zta binding to ZRE DNA, inhibitors, confirmation, biochemical, fluorescence polarization, triplicate (AID 2361;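 active = mean inhibition across triplicate runs above the hit threshold derived for the original primary screen, cut at about 33% in these data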;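 also: 0% = Zta with DMSO and 100% = wells lacking Zta protein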); settings: at 11.1 µM, active compounds read high
# Chain of Lytic switch protein BZLF1 (Epstein-Barr virus (strain B95-8)) (P03206 whole entry, looked up): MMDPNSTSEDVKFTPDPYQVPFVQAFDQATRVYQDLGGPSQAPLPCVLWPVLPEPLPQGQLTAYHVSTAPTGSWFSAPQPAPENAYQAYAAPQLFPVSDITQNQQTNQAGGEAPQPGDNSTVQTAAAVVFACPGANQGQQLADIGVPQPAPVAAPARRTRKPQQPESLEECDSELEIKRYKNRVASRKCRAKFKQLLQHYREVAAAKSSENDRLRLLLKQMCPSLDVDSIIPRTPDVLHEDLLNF
# [6] = tested on: Epstein-Barr virus nuclear antigen 1 (EBNA-1), Human herpesvirus 4; experiment: EBNA-1 DNA-binding inhibition, counter-screen for ZTA inhibitor project, biochemical, fluorescence polarization (AID 2362; call rule not given here); settings: at 14.8 µM, active compounds read high
# [7] = molecular target: Glutathione S-transferase omega-1 (Homo sapiens) (UniProt P78417); experiment: GSTO1 inhibitor hit confirmation, counter-screen for RBBP9 inhibitor project, biochemical, fluorescence polarization, triplicate (AID 2176;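 active = inhibition above the primary screen's cutoff, its mean inhibition plus 3 SD, cut at about 35% in these data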;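 also: loss of polarization as inhibitors block binding of rhodamine sulfonate ester activity probe; 0% = GSTO1 with DMSO and 100% = wells lacking GSTO1 enzyme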); settings: recombinant GSTO1, probe fluorescence polarization; at 5.96 µM; active compounds read high
# Chain of Glutathione S-transferase omega-1 (Homo sapiens) (P78417 whole entry, looked up): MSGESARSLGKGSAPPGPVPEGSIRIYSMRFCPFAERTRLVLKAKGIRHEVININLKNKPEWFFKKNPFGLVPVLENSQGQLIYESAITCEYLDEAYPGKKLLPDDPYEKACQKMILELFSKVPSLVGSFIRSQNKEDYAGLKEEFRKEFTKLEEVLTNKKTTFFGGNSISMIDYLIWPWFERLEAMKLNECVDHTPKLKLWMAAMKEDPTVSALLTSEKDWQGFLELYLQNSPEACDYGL
# [8] = molecular target: Protein-arginine deiminase type-4 (Homo sapiens) (UniProt Q9UM07); experiment: human PAD4 inhibitors, confirmation, biochemical, fluorescence polarization (AID 488796;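 active = mean inhibition across replicates above the hit cutoff set by the earlier primary screen, cut at about 15% in these data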;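 also: inhibitors block active-site labeling by the probe so polarization falls; 0% = PAD4 with probe and DMSO and 100% = probe without PAD4 enzyme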); settings: recombinant PAD4, RCA probe fluorescence polarization; at 6.36 µM; active compounds read high
# Chain of Protein-arginine deiminase type-4 (Homo sapiens) (Q9UM07 whole entry, looked up): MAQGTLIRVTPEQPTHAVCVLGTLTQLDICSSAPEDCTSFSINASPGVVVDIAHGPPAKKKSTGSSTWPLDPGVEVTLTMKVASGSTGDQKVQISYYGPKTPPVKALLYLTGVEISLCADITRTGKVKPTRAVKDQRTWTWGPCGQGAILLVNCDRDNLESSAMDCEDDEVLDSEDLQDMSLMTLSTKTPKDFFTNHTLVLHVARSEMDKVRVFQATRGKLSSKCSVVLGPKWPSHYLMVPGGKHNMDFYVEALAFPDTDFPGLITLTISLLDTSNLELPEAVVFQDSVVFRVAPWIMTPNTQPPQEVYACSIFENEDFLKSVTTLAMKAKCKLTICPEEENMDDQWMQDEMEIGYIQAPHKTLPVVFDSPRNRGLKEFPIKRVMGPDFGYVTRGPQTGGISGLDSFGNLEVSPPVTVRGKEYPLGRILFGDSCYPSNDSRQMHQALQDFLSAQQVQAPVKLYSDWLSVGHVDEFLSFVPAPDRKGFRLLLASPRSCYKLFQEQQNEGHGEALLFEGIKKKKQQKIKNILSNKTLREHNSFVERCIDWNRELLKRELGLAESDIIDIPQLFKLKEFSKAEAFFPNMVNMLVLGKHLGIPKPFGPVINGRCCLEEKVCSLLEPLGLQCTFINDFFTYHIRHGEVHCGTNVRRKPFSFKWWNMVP
# [9] = molecular target: Serine protease HTRA1 (Homo sapiens) (UniProt Q92743); experiment: HTRA1 protease inhibitors, retest, confirmation, biochemical, fluorescence polarization (AID 540248;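 active = mean inhibition over three repeats above a set limit taken from the earlier primary screen, cut at about 37% in these data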;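 also: 0% = HTRA1 with DMSO and 100% = wells lacking HTRA1; inhibitors block probe binding so polarization drops and inhibition rises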); settings: recombinant HTRA1, FP-rhodamine activity-based probe, at 5.96 µM, active compounds read high
# [10] = molecular target: Nuclear receptor coactivator 3 (Homo sapiens) (UniProt Q9Y6Q9); experiment: SRC3 coactivator transcriptional activity inhibitors, confirmation, cell-based, luminescence, quadruplicate (AID 588792;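 active = mean inhibition over 43.08%, the solvent-only control mean plus 3 SD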;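 also: 0% = DMSO treated cells and 100% = gossypol at 36 µM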); settings: HEK293 GAL4-SRC3 luciferase reporter, at 3.6 µM, active compounds read high
# Chain of Nuclear receptor coactivator 3 (Homo sapiens) (Q9Y6Q9 whole entry, looked up, the tested form may be a part): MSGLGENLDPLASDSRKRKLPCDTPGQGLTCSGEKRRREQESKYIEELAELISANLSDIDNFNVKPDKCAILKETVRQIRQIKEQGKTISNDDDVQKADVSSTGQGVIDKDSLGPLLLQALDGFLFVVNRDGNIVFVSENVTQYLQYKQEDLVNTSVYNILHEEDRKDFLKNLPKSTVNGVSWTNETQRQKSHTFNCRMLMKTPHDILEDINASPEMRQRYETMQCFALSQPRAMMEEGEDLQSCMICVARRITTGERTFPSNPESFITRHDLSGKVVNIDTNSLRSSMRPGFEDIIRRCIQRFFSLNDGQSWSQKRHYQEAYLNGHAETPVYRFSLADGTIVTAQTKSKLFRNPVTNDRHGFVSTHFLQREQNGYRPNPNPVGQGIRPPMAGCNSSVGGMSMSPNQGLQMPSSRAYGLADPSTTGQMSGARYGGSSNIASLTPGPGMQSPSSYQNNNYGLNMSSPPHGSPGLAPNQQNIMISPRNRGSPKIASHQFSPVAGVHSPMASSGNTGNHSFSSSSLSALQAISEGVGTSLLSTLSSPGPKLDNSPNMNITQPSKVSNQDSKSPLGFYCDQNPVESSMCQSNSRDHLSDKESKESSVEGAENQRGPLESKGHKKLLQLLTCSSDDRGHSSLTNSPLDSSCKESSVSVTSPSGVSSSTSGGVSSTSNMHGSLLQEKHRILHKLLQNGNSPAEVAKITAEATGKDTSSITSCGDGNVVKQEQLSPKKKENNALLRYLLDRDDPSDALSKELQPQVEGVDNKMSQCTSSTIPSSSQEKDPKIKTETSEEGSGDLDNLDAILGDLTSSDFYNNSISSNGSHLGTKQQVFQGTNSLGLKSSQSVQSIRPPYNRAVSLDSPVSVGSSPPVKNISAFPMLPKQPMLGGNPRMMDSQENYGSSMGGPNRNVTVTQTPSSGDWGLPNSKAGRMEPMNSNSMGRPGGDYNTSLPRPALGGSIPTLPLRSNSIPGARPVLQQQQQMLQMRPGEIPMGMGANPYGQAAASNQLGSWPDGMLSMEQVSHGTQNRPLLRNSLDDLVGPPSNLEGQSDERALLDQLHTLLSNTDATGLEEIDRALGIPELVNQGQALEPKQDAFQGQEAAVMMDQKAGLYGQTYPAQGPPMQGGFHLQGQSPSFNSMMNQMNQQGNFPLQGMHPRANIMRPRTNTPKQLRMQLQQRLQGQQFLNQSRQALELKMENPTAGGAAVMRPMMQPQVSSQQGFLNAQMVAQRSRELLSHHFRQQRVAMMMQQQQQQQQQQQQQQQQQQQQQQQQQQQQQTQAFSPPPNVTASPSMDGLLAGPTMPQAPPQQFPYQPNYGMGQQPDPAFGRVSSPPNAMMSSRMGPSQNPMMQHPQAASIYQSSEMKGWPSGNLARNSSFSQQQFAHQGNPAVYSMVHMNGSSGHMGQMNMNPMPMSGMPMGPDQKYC
# [11] = tested on: transactivating tegument protein VP16 (Human herpesvirus 1), Gal4-VP16 luciferase reporter; experiment: VP16 transactivation inhibitors, counter-screen for SRC3 inhibitor project, cell-based, luminescence, high throughput (AID 588794; in the data active = inhibition above about 30%); settings: mammalian cells, VP16-driven luciferase reporter luminescence; at 3.6 µM; active compounds read high
# [12] = molecular target: Nuclear receptor coactivator 1 (Homo sapiens) (UniProt Q15788); experiment: SRC1 coactivator transcriptional activity inhibitors, confirmation, cell-based, luminescence, quadruplicate (AID 588820;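 active = mean inhibition above 46.68%, the untreated control wells mean plus 3 SD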;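 also: 0% = DMSO wells and 100% = gossypol 36 µM treated wells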); settings: HEK293 GAL4-SRC1 luciferase reporter, at 3.6 µM, active compounds read high
# Chain of Nuclear receptor coactivator 1 (Homo sapiens) (Q15788 whole entry, looked up, the tested form may be a part): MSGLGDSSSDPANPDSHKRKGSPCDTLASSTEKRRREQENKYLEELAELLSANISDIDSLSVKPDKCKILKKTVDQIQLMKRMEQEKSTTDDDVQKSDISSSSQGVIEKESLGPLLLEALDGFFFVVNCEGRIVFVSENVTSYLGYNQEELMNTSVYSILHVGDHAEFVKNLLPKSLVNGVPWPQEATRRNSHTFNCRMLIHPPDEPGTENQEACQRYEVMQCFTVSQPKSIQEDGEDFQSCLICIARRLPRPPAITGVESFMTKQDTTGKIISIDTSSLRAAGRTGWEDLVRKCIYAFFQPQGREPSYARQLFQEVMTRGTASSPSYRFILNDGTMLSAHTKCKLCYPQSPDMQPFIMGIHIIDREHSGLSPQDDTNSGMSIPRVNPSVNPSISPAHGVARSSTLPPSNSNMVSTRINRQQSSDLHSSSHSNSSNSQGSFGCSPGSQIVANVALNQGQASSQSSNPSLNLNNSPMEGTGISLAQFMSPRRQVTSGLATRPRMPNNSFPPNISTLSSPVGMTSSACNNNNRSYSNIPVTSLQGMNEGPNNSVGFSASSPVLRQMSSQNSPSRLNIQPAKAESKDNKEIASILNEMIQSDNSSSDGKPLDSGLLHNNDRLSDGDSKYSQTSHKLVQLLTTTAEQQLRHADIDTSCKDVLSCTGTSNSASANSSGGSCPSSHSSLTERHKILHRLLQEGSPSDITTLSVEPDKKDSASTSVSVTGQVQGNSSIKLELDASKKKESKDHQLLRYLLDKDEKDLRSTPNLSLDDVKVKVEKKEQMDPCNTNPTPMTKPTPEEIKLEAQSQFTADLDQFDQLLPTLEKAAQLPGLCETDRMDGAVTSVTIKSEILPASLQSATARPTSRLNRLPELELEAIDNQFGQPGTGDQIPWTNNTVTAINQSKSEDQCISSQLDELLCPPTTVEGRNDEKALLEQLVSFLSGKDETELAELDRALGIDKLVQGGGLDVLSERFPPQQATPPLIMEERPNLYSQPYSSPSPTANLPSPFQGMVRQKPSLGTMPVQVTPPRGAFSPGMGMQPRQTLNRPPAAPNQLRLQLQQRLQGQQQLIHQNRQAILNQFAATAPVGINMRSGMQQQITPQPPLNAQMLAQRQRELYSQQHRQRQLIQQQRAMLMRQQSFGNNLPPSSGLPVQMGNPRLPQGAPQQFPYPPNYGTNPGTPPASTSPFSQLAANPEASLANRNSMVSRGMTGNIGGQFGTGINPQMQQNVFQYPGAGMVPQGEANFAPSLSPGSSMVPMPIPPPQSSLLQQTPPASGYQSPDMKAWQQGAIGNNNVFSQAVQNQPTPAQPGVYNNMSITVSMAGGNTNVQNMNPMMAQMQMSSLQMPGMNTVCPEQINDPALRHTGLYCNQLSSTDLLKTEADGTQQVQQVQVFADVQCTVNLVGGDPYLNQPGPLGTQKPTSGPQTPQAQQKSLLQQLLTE
# [13] = VP16 transactivation inhibitors, counter-screen for SRC1 inhibitor project, cell-based, luminescence, high throughput (AID 588824; in the data active = inhibition above about 25%); settings: cell-based VP16 transactivation luciferase luminescence; at 3.6 µM; active compounds read high
# [14] = compounds interfering with TAMRA-BSA probe, counter-screen for TCR-CD3 interaction inhibitor project, biochemical, fluorescence, TAMRA-labeled BSA (AID 652035; in the data active = inhibition above about 23%;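 also: 0% = buffer low control and 100% = reference high control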); settings: TAMRA-labeled BSA probe fluorescence counterscreen; at 9.4 µM; active compounds read high
# [15] = tested on: T-cell receptor (TCR)-CD3 interaction, human; experiment: TCR-CD3 interaction inhibitors, retest, confirmation, biochemical, fluorescence, TAMRA-labeled TCR probe (AID 652036; in the data active = inhibition above about 19%); settings: TAMRA-labeled TCR probe fluorescence binding assay; at 9.4 µM; active compounds read high
# [16] = molecular target: (Lyso)-N-acylphosphatidylethanolamine lipase (Mus musculus) (UniProt Q8VD66); experiment: ABHD4 inhibitors, retest, confirmation, biochemical, fluorescence polarization, mouse (AID 720658;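 active = mean inhibition across replicates above the hit cutoff set in the primary screen, cut at about 30% in these data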;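 also: 0% = wild-type ABHD4 with DMSO and 100% = catalytically dead S159A mutant with DMSO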); settings: purified mABHD4, FP-Rh probe fluorescence polarization; at 8.92 µM; active compounds read high
# Chain of (Lyso)-N-acylphosphatidylethanolamine lipase (Mus musculus) (Q8VD66 whole entry, looked up): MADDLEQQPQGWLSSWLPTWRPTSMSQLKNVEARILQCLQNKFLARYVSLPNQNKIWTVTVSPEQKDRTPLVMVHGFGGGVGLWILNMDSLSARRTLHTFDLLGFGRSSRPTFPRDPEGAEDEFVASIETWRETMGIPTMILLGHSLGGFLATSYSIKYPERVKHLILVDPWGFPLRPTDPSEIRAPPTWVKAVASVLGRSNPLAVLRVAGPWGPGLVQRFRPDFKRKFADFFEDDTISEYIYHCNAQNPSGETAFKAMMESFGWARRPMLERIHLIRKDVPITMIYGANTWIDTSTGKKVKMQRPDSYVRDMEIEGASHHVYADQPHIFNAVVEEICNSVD
structure (smiles),measurement,setting,value
COc1ccc(Nc2cc(Cl)ccc2C(=O)O)cn1,inhibition,[1],38.7% (active)
same,inhibition,[2],53.5% (active)
C=CCOc1cccc(C2C(C(=O)c3ccc(C)o3)=C(O)C(=O)N2c2nnc(C)s2)c1 (centres undefined),inhibition,[1],70.1% (active)
same,inhibition,[2],80.5% (active)
same,inhibition,[3],6.36% (inactive)
same,inhibition,[4],5.97% (inactive)
CCOC(=O)c1cc2n(c1N)-c1ccccc1C2=O,inhibition,[1],91.1% (active)
same,inhibition,[2],106% (active)
COC(=O)C[n+]1cccc2ccccc21,inhibition,[1],142% (active)
same,inhibition,[2],173% (active)
COCCN(CCOC)c1nc(N)c2c(N)nc3c(c2c1C#N)CC(=O)N3Cc1ccc(Cl)cc1,inhibition,[1],9.48% (inactive)
same,inhibition,[2],4.93% (inactive)
CCCN1CC=C2C(C#N)=C(N)C(C#N)(C#N)C(c3cc(OC)ccc3OC)C2C1 (centres undefined),inhibition,[1],35.6% (active)
same,inhibition,[2],35.4% (inactive)
O=c1[nH]c(=S)[nH]c2[nH]c(=S)[nH]c12,inhibition,[1],42.2% (active)
same,inhibition,[2],98.7% (active)
COCCn1c(N)c(NCc2ccccc2)c(=O)[nH]c1=O,inhibition,[1],37.1% (active)
same,inhibition,[2],62.8% (active)
CN(C)c1ccc(Nc2c3c4c(cccc4n(C)c2=O)C(=O)c2ccccc2-3)cc1,inhibition,[1],80.1% (active)
same,inhibition,[2],91.2% (active)
CN1C(=O)/C(=C/c2ccco2)SC1=Nc1cccc(C(=O)O)c1,inhibition,[1],93% (active)
same,inhibition,[2],125% (active)
same,inhibition,[5],-7.94% (inactive)
same,inhibition,[6],0.8% (inactive)
COC(=O)c1cc(OCC(=O)NC2CCCc3ccccc32)cc(C(=O)OC)c1 (centres undefined),inhibition,[1],16.3% (inactive)
same,inhibition,[2],28.4% (inactive)
Cc1nnc(NC(=O)/C=C/c2ccco2)s1,inhibition,[1],11.6% (inactive)
same,inhibition,[2],16.8% (inactive)
COc1ccc(C2C=C(c3ccc(Br)cc3)Nc3nc(NS(C)(=O)=O)nn32)cc1 (centres undefined),inhibition,[1],133% (active)
same,inhibition,[2],167% (active)
COc1cc([C@H](Cc2ccccc2)NC(C)=O)oc(=O)c1,inhibition,[1],37.8% (active)
same,inhibition,[2],40.9% (active)
COc1ccc2[nH]c(C)c(CCN(Cc3cccs3)C(=S)Nc3ccccc3OC)c2c1,inhibition,[1],14.6% (inactive)
same,inhibition,[2],12.4% (inactive)
Cc1ccc(C(=O)O)cc1-c1ccc(/C=C2\SC(=O)N(CC(=O)Nc3ccc4c(c3)OCO4)C2=O)o1,inhibition,[1],18.5% (inactive)
same,inhibition,[2],60.8% (active)
CN1c2ccc(C=O)c3c(C=O)ccc(c23)N(C)C1(C)C,inhibition,[1],126% (active)
same,inhibition,[2],151% (active)
same,inhibition,[7],63.5% (active)
same,inhibition,[8],18.5% (active)
same,inhibition,[9],46.9% (active)
same,inhibition,[10],27.9% (inactive)
same,inhibition,[11],9.96% (inactive)
same,inhibition,[12],13.7% (inactive)
same,inhibition,[13],16.3% (inactive)
same,inhibition,[14],15.3% (inactive)
same,inhibition,[15],10.7% (inactive)
same,inhibition,[16],20.4% (inactive)
Brc1ccc(C2=CC(c3ccco3)n3ncnc3N2)cc1 (centres undefined),inhibition,[1],52.9% (active)
same,inhibition,[2],75.9% (active)
O=C(C1=C(O)C(=O)N(c2ncccn2)C1c1cccs1)c1ccco1 (centres undefined),inhibition,[1],59.5% (active)
same,inhibition,[2],88.2% (active)
Cc1ccc(C2Nc3cccc4cccc(c34)N2)cc1,inhibition,[1],13.9% (inactive)
same,inhibition,[2],13.8% (inactive)
